Screen size: about 5,600 compounds; about 4,400 (79%) were called active. The set was probably picked from earlier hits. A selection follows. Unmarked numbers belong to inactive results. Rule as the data show it: active = inhibition above about 27%; inactive = the rest.
biological target: Fructose-bisphosphate aldolase (Mycobacterium tuberculosis (strain ATCC 25618 / H37Rv)) (UniProt P9WQA3); experiment: M. tuberculosis aldolase blockers, biochemical, fluorescence, strain H37Rv, confirmation (AID 651616);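 also: 0% = vehicle wells and 100% = reference inhibitor wells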; conditions: purified M. tuberculosis FBA, fluorescence read-out, at 1 µM, active compounds read high
Sequence (P9WQA3 whole entry, looked up): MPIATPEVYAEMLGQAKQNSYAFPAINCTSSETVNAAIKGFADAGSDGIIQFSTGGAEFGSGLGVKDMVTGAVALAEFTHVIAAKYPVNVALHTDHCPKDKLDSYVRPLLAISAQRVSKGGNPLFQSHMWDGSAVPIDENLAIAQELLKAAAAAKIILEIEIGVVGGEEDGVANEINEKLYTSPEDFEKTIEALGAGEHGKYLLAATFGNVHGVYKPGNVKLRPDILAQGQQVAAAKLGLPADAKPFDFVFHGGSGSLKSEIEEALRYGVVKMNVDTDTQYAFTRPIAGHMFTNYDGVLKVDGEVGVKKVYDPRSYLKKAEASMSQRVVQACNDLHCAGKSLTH

Row | SMILES | inhibition
1 | Cc1c(OC(C)C(=O)N[C@@H](Cc2ccccc2)C(=O)O)ccc2c3c(c(=O)oc12)CCCC3 (stereo not given in full) | 5.53%
2 | Cc1cc(C)c(-c2c(O)c3ccccc3n(C)c2=O)c(C)c1 | 78.7% (active)
3 | CCCn1c(=O)c(-c2ccccc2)c(O)c2ccccc21 | 94.4% (active)
4 | CNc1nc(-c2ccccc2)cc(-c2ccccc2)n1 | 76.6% (active)
5 | Cc1ccc(-c2nc3ccccc3[nH]c2=O)cc1 | 74.3% (active)
6 | CN(C)Cc1c(O)ccc2c(=O)c(-c3ccccc3Cl)coc12 | 9.64%
7 | Cc1ccc(-n2c(=O)c(C#N)cc3c(=O)n4ccccc4nc32)cc1C | 21.8%
8 | COc1ccccc1-c1oc2ccccc2c1C#CCCCCO | 170% (active)
9 | CCOc1ccccc1C1CC(c2ccccc2)Nc2nc(N)nn21 (stereo not given) | 185% (active)
10 | CCOc1c2ccc(C(=O)NCc3ccc(OC(F)(F)F)cc3)cc2nn1C | 106% (active)
11 | CCOC(=O)c1c(-c2ccccc2)oc2ccc(OCC(N)=O)cc12 | 148% (active)
12 | CN(CCOc1ccccc1)C(=O)c1cc(-c2ccco2)nc2ccccc12 | 5.04%
13 | CC1(C(=O)NCc2ccco2)Cc2c(-c3ccc4c(c3)OCO4)ccnc2O1 (stereo not given) | 7.76%
14 | CCCCN(CCCC)CC(O)Cn1c2ccccc2c(=O)c2ccccc21 (stereo not given) | 113% (active)
15 | C=CCn1cc(-c2cccc(C(F)(F)F)c2)cc(C#N)c1=O | 0.59%
16 | CCN(CC)c1ccc2cc(C(=O)O)c(=O)oc2c1 | 22.1%
17 | COCCCn1c(CCC(=O)O)ccc1-c1ccc(F)cc1 | 46% (active)
18 | CC(C)=NN1C(=O)c2ccccc2NC1(C)C | 178% (active)
19 | CCOC(=O)Cn1c(=O)n(Cc2ccc(OC)cc2)c(=O)c2cccnc21 | 852% [above what the read-out allows, likely interference] (active)
20 | COC(=O)CSc1nc(C)c2ccc(OC)cc2n1 | -3.91%

Row | SMILES | inhibition
21 | C=CCn1c(N)c(C(=O)OCC(C)C)c2nc3ccccc3nc21 | 73.3% (active)
22 | CCN(CC)CCCNC(=O)c1cc2c(=O)[nH]c3ccc(C)cc3c2s1 | 137% (active)
23 | CC(C)OCCCNc1ncnc2c1[nH]c1ccc(F)cc12 | 132% (active)
24 | Cc1cc(C)c2nc3nc(C)cc(C)c3c(N)c2c1 | 41.1% (active)
25 | C#Cc1cc(N2CCN(C(=O)c3ccoc3)CC2)n2nc(-c3cccc(Cl)c3)cc2n1 | 85.9% (active)
26 | CC(C)Cn1c(N)c(C(=O)NCc2cccs2)c2nc3ccccc3nc21 | 41.1% (active)
27 | Cc1ccn2c(c1)nc(=O)c1cc(S(=O)(=O)N3CCC(C)CC3)ccc12 | 5.35%
28 | Cc1c(CCC(=O)O)c(=O)oc2cc(OCc3ccc(Br)cc3)ccc12 | 4.1%
29 | Cc1ccc(C2Nc3ccccc3C(=O)N2CCN2CCNC2=O)cc1 (stereo not given) | -6.16%
30 | c1ccc(Cc2c(-c3ccco3)nc3c4ccccc4ccn23)cc1 | 137% (active)
31 | CCCc1nc2oc3c(=O)[nH]cnc3c2c2c1COC(C)(C)C2 | 108% (active)
32 | COc1ccc2[nH]c3c(=O)n(Cc4ccco4)cnc3c2c1 | 8.42%
33 | COCCCNC(=S)N(CCN(C)C)Cc1cc2cc3c(cc2[nH]c1=O)OCCO3 | 43.2% (active)
34 | COc1cc(C(F)(F)F)nc2c(Br)c(C(C)(C)C)nn12 | 66.4% (active)
35 | OC[C@@H]1CN(Cc2cccs2)C[C@H](n2cnc3c(Nc4ccccc4)ncnc32)O1 | 90.6% (active)
36 | CCOC(=O)c1cc2cc(C)ccc2[nH]1 | 50.4% (active)
37 | CN(C)c1ccc(/C=N/NC(=O)C(O)c2ccc(Br)cc2)cc1 (stereo not given) | 72.9% (active)
38 | Oc1ccc(Br)cc1C=Nc1ccc2[nH]ncc2c1 | 79.1% (active)
39 | COc1ccc(-n2cc(CN(C)Cc3n[nH]c(=O)[nH]3)c(-c3cccc(F)c3)n2)cc1 | 44.3% (active)
40 | COc1ccc(-c2oc3ncnc(NCCCO)c3c2-c2ccc(OC)cc2)cc1 | 51.9% (active)

Row | SMILES | inhibition
41 | CCCc1cc(=O)n2[nH]c(C)c(-c3ccc(Cl)cc3)c2n1 | 123% (active)
42 | COc1ccc2nc(-c3ccccn3)ccc2c1 | 116% (active)
43 | COc1ccc(C2C3=C(CCCC3=O)N(CC(=O)O)C3=C2C(=O)CCC3)cc1 | 128% (active)
44 | CCOC(=O)c1[nH]c2ccc(OC)cc2c1NC(=O)N1CCOCC1 | 130% (active)
45 | O=C(CCc1ccccc1)Nc1cccc(-c2nnc(-c3ccco3)o2)c1 | 91% (active)
46 | COc1ccc(-n2cc(CNC3CCOCC3)c(-c3cccc(F)c3)n2)cc1 | 18.8%
47 | Cc1ccc(Cn2c(C)nc3c(c2=O)c2nc4ccccc4nc2n3Cc2ccco2)cc1 | 55% (active)
48 | O=C(NCc1ccccc1)c1onc(CSc2nc3ccccc3[nH]2)c1C(=O)NCc1ccccc1 | 74.2% (active)
49 | Cc1nc2ccc(NC(=O)N3CCC(c4ccccc4)C3)cc2nc1C (stereo not given) | 98.1% (active)
50 | Cn1c(-c2ccco2)nc2cc3ccccc3cc21 | 46.4% (active)
51 | CCC(=O)Nc1c(S(=O)(=O)c2ccccc2)c2nc3ccccc3nc2n1Cc1ccccc1 | 173% (active)
52 | COC(=O)c1cc(-c2cccs2)nc2ccccc12 | 136% (active)
53 | CCN(C(=O)Nc1cccc2ccccc12)c1ccccc1 | 164% (active)
54 | Cc1ccc(S(=O)(=O)N2CCN(C(=O)CSc3cc(C)ccc3C)CC2)c(C)c1 | 164% (active)
55 | Cc1ccc(C2Nc3cccc4cccc(c34)N2)cc1 | 177% (active)
56 | CC(C)(C)Nc1c(-c2cccs2)nc2ccccn12 | 146% (active)
57 | CCCS(=O)(=O)Nc1c(C(=O)O)[nH]c2ccccc12 | 54.9% (active)
58 | Cc1cc(C)c2nc(-c3ccco3)cc(C(=O)O)c2c1 | 3.93%
59 | CN(C(=O)COc1ccccc1)c1nnc(-c2ccncc2)s1 | 830% [above what the read-out allows, likely interference] (active)
60 | Cc1cc(C)cc(NC(=O)CSc2ccccc2)c1 | 86.7% (active)
